Measured values from ChEMBL document CHEMBL1961873, “Compounds: GSK PKIS; Assays: Nanosyn kinase panel” (2012).

Tests used:
[1] = biological target: Mitogen-activated protein kinase kinase kinase kinase 4 (Homo sapiens) (UniProt O95819); conditions: at 1 µM;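 note: reported figure is an averaged inhibition value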
[2] = biological target: Dual specificity mitogen-activated protein kinase kinase 1 (Homo sapiens) (UniProt Q02750); conditions: at 0.1 µM
[3] = biological target: Dual specificity mitogen-activated protein kinase kinase 1 (Homo sapiens) (UniProt Q02750); conditions: at 1 µM
[4] = biological target: Misshapen-like kinase 1 (Homo sapiens) (UniProt Q8N4C8); conditions: at 0.1 µM
Misshapen-like kinase 1 (Homo sapiens), sequence (Q8N4C8 whole entry, looked up): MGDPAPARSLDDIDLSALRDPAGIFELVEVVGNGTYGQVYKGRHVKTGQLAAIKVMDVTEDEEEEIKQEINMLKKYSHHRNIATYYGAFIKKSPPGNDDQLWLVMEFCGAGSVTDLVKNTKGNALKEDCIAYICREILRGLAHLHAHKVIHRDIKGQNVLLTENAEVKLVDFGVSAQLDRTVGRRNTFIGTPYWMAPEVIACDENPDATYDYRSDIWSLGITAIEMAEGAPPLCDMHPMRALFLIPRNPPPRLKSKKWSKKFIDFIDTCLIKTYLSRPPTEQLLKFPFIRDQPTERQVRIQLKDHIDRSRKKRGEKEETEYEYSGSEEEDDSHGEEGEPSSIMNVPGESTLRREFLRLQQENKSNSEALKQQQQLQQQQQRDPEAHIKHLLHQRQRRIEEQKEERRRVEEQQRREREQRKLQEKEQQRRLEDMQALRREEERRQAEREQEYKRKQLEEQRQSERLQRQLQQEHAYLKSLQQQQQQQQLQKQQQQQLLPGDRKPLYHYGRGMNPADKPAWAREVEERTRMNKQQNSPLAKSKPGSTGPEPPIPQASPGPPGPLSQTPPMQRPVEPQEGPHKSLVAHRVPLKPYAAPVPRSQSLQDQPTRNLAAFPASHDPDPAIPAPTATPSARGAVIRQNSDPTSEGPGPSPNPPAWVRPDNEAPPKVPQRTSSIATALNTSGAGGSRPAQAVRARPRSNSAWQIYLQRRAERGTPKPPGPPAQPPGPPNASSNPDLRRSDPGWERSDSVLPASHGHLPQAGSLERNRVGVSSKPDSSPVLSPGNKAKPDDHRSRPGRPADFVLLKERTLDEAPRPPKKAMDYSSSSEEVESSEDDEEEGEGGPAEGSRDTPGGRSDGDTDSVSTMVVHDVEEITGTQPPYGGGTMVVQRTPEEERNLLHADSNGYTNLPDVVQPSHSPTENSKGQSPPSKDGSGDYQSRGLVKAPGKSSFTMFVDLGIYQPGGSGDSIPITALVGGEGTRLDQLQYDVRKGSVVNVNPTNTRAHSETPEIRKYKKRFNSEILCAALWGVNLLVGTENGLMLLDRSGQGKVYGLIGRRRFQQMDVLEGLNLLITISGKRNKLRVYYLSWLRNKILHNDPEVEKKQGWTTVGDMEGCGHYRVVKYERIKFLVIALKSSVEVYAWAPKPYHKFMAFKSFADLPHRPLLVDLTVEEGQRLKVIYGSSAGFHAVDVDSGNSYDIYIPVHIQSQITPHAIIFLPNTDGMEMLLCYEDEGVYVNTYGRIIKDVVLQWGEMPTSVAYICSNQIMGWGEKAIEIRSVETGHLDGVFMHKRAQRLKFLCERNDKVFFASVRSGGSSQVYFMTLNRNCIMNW

[5] = biological target: Misshapen-like kinase 1 (Homo sapiens) (UniProt Q8N4C8); conditions: at 1 µM
[6] = biological target: T1, Serine/threonine-protein kinase 4 (Homo sapiens) (UniProt Q13043); conditions: at 0.1 µM
T1 sequence (whole entry): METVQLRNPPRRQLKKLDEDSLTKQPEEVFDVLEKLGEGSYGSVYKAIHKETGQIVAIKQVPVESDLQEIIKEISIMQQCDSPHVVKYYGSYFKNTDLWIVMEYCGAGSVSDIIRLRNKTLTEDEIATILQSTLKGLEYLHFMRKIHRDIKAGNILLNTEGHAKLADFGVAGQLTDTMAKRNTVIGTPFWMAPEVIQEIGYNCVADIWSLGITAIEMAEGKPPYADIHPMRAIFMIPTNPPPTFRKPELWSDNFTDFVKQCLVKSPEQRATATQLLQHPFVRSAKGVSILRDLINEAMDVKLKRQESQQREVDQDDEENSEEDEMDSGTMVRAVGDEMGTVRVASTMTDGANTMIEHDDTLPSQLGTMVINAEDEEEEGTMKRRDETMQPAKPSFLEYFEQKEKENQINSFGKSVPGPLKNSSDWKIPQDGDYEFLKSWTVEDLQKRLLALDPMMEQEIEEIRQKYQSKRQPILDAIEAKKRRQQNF

[7] = biological target: T1, Serine/threonine-protein kinase 4 (Homo sapiens); conditions: at 1 µM
[8] = biological target: T2, Serine/threonine-protein kinase 3 (Homo sapiens) (UniProt Q13188); conditions: at 0.1 µM
T2 sequence (whole entry): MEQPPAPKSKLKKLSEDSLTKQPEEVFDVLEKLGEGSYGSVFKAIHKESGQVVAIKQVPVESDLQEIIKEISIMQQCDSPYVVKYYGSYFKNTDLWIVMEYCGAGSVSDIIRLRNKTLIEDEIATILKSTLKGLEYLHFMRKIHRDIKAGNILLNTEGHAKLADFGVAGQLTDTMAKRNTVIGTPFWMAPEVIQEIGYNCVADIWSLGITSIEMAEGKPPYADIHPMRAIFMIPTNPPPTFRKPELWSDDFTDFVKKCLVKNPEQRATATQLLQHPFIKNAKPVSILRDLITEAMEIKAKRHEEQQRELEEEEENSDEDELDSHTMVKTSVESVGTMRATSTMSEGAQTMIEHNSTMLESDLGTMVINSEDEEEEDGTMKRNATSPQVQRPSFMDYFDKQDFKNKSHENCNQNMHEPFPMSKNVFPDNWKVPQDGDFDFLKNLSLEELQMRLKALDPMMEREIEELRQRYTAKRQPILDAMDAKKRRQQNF

[9] = biological target: T2, Serine/threonine-protein kinase 3 (Homo sapiens); conditions: at 1 µM
[10] = biological target: Serine/threonine-protein kinase 26 (Homo sapiens) (UniProt Q9P289); conditions: at 0.1 µM
Serine/threonine-protein kinase 26 (Homo sapiens), sequence (Q9P289 2-416 limits assumed): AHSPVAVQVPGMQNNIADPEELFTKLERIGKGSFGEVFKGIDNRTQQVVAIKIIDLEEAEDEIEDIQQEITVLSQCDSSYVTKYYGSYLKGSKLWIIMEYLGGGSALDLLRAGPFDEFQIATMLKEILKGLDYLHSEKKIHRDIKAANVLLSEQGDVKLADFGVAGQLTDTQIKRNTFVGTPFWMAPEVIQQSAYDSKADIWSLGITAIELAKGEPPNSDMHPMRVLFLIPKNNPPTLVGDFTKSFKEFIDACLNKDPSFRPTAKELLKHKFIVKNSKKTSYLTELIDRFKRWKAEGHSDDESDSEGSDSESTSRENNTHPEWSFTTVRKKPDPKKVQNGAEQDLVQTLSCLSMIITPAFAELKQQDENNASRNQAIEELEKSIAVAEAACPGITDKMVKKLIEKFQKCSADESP

Dual specificity mitogen-activated protein kinase kinase 1 (Homo sapiens), sequence (Q02750 whole entry): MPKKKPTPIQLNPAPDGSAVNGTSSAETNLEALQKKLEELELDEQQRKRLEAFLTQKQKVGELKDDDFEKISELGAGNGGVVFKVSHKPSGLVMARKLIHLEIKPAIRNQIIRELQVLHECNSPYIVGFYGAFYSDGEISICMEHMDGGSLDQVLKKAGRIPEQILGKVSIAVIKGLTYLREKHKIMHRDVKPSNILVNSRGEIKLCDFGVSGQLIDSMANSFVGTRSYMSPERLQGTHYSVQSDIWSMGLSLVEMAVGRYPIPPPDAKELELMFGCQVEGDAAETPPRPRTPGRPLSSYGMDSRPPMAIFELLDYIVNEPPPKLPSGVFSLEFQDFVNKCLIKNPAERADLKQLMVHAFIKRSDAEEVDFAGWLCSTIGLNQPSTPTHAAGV
Mitogen-activated protein kinase kinase kinase kinase 4 (Homo sapiens), sequence (O95819 2-1239 limits assumed): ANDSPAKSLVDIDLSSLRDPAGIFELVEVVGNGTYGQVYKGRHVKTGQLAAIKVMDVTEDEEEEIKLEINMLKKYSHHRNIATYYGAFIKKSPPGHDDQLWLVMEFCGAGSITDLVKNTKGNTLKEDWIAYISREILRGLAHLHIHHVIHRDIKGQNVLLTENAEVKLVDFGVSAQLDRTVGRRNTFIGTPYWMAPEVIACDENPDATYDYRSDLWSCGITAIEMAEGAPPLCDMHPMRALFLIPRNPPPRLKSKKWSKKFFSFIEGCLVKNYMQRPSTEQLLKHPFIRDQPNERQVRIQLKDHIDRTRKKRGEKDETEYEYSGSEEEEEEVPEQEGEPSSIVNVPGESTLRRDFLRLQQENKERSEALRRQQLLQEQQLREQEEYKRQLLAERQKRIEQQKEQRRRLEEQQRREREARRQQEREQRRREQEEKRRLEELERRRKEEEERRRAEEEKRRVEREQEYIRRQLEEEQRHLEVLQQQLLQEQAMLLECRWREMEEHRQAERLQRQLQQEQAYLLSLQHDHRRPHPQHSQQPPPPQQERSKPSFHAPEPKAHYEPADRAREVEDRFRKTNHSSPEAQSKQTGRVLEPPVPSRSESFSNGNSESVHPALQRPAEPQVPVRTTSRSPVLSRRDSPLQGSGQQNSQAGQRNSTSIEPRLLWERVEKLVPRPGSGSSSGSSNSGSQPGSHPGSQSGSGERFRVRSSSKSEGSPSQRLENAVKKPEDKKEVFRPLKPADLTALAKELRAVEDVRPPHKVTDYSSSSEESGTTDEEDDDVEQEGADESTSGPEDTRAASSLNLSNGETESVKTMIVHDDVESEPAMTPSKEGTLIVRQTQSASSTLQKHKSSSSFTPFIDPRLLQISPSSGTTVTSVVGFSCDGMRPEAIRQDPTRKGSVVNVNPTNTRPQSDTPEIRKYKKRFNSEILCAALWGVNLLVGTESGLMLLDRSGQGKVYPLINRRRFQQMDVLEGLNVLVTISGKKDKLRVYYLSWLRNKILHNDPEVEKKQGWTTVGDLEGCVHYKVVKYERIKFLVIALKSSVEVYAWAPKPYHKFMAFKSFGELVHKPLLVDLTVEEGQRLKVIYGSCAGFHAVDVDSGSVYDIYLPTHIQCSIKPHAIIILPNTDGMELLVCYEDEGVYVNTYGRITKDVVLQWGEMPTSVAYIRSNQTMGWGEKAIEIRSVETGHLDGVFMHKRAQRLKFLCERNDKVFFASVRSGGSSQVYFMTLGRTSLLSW

Compound	inhibition [1] [%]	inhibition [2] [%]	inhibition [3] [%]	inhibition [4] [%]	inhibition [5] [%]	inhibition [6] [%]	inhibition [7] [%]	inhibition [8] [%]	inhibition [9] [%]	inhibition [10] [%]
Cc1cc(O)cc(C)c1/C=C/c1cncc(C(=O)N(C)C)c1	12.6	2.74	2.6	6.61	11.7	3.39	3.11	3.57	2.26	0.08
COc1cccc(-n2ncc3c(N/N=C/c4ccc(C)cc4)ncnc32)c1	21	4.05	3.78	7.18	16.1	5.34	13.2	6.16	11.4	-1.81
Cc1ccc(C(=O)NC2CC2)cc1-c1ccc2[nH]ncc2c1	-0.85	-3.43	-3.98	-4.28	-1.78	-2.09	1.26	-4.71	-2.04	-0.05
Cc1cc(-c2ccccn2)cc(C)c1/C=C/c1cncc(-c2nn[nH]n2)c1	13.5	3.04	4.93	2.69	9.19	3.88	8.04	3.7	7.75	-1.78
Cc1ccc2c(-c3ccnc(Nc4ccc5c(c4)OCCO5)n3)c(-c3ccc(C(F)(F)F)cc3)nn2n1	-0.58	1.89	1.58	0.81	-1.31	0.92	3.55	0.03	2.76	1.07
CCS(=O)(=O)c1ccc(OC)c(Nc2nccc(N(C)c3ccc4c(C)n[nH]c4c3)n2)c1	15.6	4.63	5.1	3.64	11.7	4.2	5.13	4.58	5.24	-2.14
Cc1ccc(O)cc1Nc1ccnc2ccc(S(C)(=O)=O)cc12	35.1	7.84	8.37	10.4	30.5	4.65	8.35	5.45	8.06	-0.99
NC(=O)c1cccc(Nc2nccc(Nc3cccc(F)c3)n2)c1	44.9	-0.23	1.42	6.07	33.3	0.59	12.2	1.63	6.4	-0.81
COc1ccc(-c2nn3ncccc3c2-c2ccnc(Nc3cccc(C(F)(F)F)c3)n2)cc1	4.62	1.9	2.55	5.18	5.08	1.69	2.89	4.76	5.12	-0.3
NC(=O)c1sc(-n2cnc3ccccc32)cc1OCc1ccccc1Br	11.3	3.81	4.35	5.6	9.1	1.82	7.07	4.03	5.83	-1.18
O=C1Nc2ccc(-c3cccnc3)cc2C1=Cc1cc(Br)c(O)c(Br)c1	91.6	4.59	5.62	45	81.6	9.98	39.6	10.3	37.3	9.93
NS(=O)(=O)c1ccc(-c2cc3ccncc3cc2OCc2ccccc2)cc1	6.71	4.49	3.72	2.78	5.92	5.08	7.76	5.7	5.97	0.92
CN(C)C(=O)O[C@H]1CN[C@H](C#Cc2cc3ncnc(Nc4ccc(OCc5cccc(F)c5)c(Cl)c4)c3s2)C1	4.23	1.29	2.35	3.51	3.5	2.1	4.55	2.81	3	-0.23
Cc1nc(-c2ccccc2)n2nc(NCCCN3CCOCC3)ncc12	5.45	2.79	4.46	4.74	5.12	1.32	4	2.92	4.68	
CCCN1CCCC(c2ccc(Nc3nc(Nc4cc(F)ccc4C(N)=O)c4cc[nH]c4n3)c(OC)c2)C1 (centres undefined)	80.8	9.59	33.4	28.3	71.7	10.2	41	6.09	10.6	-1.66
Cc1ccc(NC(=O)CC2CC2)cc1-c1ccc(C(=O)NCC2CC2)cc1	9.33	3.69	2.73	2.74	5.47	5.3	8.01	4.49	5.72	0.36
Nc1nccc(-c2c(-c3ccc(F)cc3)nn3cc(C(F)(F)F)ccc23)n1	2.37	1.8	0.93	1.74	1.52	0.23	-0.05	-0.79	-0.81	0.43
